The source made the active and inactive calls.
Key:
[1] = tested on: PRMT1 (protein arginine N-methyltransferase 1); assay: small molecules binding arginine methyltransferase PRMT1 – biochemical, small-molecule microarray, 635 nm fluorescence, primary screen (AID 1088); conditions: higher = more signal;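 also: binding of Prmt1 protein to compounds spotted on small-molecule microarray slides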
[2] = growth effects on S. cerevisiae YJM789 – YJM789 clinical isolate, OD600, 24 h, basal, primary screen (AID 1089); conditions: higher = more signal, called active from +8 up or from −8 down;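 also: growth of clinical yeast isolate S. cerevisiae YJM 789 seeded 1000 cells per well; test concentration not given here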
[3] = S. pombe growth modifiers, basal conditions – strain 972, OD600, 24 h, no modulator, primary screen (AID 1090);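 also: basal condition with compound alone and no growth modifier present; test concentration not given here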; conditions: S. pombe 972 growth, higher = more signal, called active from +8 up or from −8 down
[4] = budding yeast growth modifiers under rapamycin – strain BY4716, OD600, 96 h, primary screen (AID 1091); also: test concentration not given here; conditions: S. cerevisiae BY4716 + rapamycin, higher = more signal, called active from +8 up or from −8 down
[5] = biological target: Torsin-1A-interacting protein 2 (Homo sapiens) (UniProt Q8NFQ8); assay: small molecules binding lysate-expressed LULL1 – cell lysate, human LULL1 lysate, 635/667 nm fluorescence, primary screen (AID 1092); conditions: small-molecule microarray, hLULL1 lysate binding, 635 nm fluorescence; higher = more signal;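 also: probe is lysate of COS7 cells overexpressing human LULL1; score merges per-feature 667 nm fluorescence with signal-to-noise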
[6] = optical density change of DRC41 E. coli – strain DRC41, OD650, 24 h, E. coli filamentation project, primary screen (AID 1093);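 also: MC1000 strain lacking acrAB efflux and sulA so SOS filamentation is blocked; test concentration not given here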; conditions: E. coli DRC41 growth, higher = more signal, called active from +8 up or from −8 down
[7] = probe aLefty2 binding to arrayed compounds – biochemical, biotinylated probe, 635/667 nm fluorescence, primary screen (AID 1094); conditions: small-molecule microarray, higher = more signal;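 also: score merges spot fluorescence near 667 nm with spot signal-to-noise ratio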
[8] = tested on: Noggin (protein binding on small-molecule microarray); assay: small molecules binding Noggin protein – biochemical, 635/667 nm fluorescence, primary screen (AID 1095); conditions: 635 nm fluorescence, higher = more signal;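 also: score merges 667 nm feature fluorescence with signal to noise over triplicate slides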
[9] = biological target: Neurogenic locus notch homolog protein 3 (Homo sapiens) (UniProt Q9UM47); assay: small molecules binding NOTCH3 protein – biochemical, 635/667 nm fluorescence, primary screen (AID 1096); conditions: small-molecule microarray, 635 nm fluorescence, higher = more signal
[10] = probe aEGFR binding to arrayed compounds – biochemical, biotinylated probe, 635/667 nm fluorescence, primary screen (AID 1097); conditions: small-molecule microarray, higher = more signal;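 also: probe is a biotinylated anti-EGFR antibody binding compounds printed on slides; score combines fluorescence near 667 nm and signal to noise of each spot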

Sequence of Torsin-1A-interacting protein 2 (Homo sapiens) (Q8NFQ8 whole entry, looked up): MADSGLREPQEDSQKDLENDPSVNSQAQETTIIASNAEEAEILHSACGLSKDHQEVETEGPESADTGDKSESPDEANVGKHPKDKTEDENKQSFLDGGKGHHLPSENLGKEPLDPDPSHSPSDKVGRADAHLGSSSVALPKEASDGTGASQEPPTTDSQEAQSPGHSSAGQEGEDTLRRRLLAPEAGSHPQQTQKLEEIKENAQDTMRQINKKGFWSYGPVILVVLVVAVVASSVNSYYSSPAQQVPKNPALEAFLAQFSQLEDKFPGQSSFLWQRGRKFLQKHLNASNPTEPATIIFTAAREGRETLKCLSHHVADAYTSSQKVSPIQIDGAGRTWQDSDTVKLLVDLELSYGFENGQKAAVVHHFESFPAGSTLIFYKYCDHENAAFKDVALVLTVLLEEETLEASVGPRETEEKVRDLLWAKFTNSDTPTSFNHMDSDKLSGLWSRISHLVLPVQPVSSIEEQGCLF
Sequence of Neurogenic locus notch homolog protein 3 (Homo sapiens) (Q9UM47 whole entry, looked up): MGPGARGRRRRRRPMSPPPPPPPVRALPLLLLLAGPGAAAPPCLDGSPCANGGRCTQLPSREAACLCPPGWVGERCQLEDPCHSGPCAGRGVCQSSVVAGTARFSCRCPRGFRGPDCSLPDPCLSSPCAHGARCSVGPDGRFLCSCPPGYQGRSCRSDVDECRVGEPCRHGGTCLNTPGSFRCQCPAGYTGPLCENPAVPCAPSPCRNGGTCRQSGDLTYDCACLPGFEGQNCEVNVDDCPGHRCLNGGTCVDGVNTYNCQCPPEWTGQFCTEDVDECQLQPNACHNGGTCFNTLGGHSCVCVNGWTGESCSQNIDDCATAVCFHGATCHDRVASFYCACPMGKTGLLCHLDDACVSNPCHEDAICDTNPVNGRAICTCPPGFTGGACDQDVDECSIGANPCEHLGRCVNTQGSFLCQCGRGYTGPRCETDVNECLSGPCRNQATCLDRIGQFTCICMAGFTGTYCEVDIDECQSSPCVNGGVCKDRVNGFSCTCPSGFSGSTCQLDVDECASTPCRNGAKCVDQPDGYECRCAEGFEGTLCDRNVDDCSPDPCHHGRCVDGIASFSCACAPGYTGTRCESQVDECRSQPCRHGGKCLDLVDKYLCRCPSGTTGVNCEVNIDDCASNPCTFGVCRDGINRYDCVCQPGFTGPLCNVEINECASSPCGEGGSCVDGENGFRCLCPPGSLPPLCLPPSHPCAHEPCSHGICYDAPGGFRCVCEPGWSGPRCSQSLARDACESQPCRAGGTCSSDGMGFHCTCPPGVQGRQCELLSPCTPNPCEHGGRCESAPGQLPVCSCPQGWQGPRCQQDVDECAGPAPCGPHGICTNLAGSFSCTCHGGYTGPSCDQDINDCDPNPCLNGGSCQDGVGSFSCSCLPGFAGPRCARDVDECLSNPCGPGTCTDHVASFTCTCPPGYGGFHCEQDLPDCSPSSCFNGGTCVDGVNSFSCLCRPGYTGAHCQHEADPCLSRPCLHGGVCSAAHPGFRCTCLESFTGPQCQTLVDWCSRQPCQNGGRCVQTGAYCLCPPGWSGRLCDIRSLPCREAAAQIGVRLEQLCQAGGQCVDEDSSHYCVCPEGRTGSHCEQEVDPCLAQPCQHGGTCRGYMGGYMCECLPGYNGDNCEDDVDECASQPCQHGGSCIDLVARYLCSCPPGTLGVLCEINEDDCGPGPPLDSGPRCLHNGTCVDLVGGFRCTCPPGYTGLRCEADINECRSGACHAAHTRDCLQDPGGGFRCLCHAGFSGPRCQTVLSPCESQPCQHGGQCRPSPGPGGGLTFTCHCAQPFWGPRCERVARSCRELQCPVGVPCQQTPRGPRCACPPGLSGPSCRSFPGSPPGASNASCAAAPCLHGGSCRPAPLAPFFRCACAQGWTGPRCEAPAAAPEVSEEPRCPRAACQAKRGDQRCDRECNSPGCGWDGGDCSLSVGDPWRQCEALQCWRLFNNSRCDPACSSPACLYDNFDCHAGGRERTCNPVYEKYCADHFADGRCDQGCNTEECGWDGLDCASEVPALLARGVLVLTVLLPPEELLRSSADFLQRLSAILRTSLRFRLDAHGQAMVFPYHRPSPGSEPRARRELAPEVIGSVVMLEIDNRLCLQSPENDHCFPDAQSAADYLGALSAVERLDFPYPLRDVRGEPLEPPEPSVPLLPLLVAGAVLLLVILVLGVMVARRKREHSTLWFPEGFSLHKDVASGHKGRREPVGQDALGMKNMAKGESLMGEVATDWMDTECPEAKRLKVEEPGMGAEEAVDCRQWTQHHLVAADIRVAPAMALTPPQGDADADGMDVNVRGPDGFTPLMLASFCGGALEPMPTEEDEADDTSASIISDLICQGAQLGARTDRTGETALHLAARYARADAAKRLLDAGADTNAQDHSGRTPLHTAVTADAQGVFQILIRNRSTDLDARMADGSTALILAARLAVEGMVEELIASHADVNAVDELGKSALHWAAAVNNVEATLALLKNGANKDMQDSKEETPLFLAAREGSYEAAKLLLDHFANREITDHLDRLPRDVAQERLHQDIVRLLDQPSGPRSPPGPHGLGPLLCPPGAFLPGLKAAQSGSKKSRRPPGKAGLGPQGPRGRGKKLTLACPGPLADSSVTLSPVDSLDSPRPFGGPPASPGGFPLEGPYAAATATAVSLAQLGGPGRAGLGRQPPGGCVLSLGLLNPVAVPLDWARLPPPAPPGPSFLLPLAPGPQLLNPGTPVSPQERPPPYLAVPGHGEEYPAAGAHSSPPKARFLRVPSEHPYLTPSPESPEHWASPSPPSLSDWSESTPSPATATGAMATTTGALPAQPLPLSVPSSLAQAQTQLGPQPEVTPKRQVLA

| SMILES | composite z-score [1] | z-score [2] | z-score [3] | z-score [4] | composite z-score [5] | z-score [6] | composite z-score [7] | composite z-score [8] | composite z-score [9] | composite z-score [10] |
| --- | --- | --- | --- | --- | --- | --- | --- | --- | --- | --- |
| CCCNC(=O)OC[C@H]1O[C@H](c2ccccc2)C=C[C@@H]1Oc1ccc(OC)cc1 | -0.0125 | -0.325 (inactive) | -0.423 (inactive) | 0.0199 (inactive) | 0.361 | 0.806 (inactive) | -0.0916 | -0.234 | -0.124 | -0.146 |
| CCc1cc2c(nc1CC)CCN(CCC(C)=NOC[C@H]1O[C@H](c3ccccc3)C=C[C@@H]1Oc1ccc(OC)cc1)C2 | 0.841 | -0.837 (inactive) | -5.85 (inactive) | -0.473 (inactive) | 0.825 | -0.782 (inactive) | -0.164 | 0.0346 | 0.215 | -0.0549 |
| CCOC(=O)[C@H](Cc1ccccc1)NC(=O)CCC1CC(OC(=O)NCCc2ccc(F)cc2)CC2(CCCC(COC(=O)NCCc3ccccc3OC)O2)O1 (stereo not given in full) | 1.4 | -0.053 (inactive) | 0.932 (inactive) | 0.785 (inactive) | 2.18 | -0.715 (inactive) | -0.157 | 0.955 | 1.13 | 0.0846 |
| CO[C@H]1COC(=O)CCC[C@@H](C)[C@H](OC)COC(=O)[C@@H](C)NC(=O)CC=C[C@@H]1C | 1.4 | -0.994 (inactive) | -1.11 (inactive) | 0.0722 (inactive) | -1.7 | -0.597 (inactive) | -0.145 | 1.27 | 0.571 | 0.0115 |
| COc1ccc(O[C@H]2C=C[C@@H](c3ccccc3)O[C@@H]2COC(=O)CCC(C)=NO[C@@H]2O[C@H](COC(C)=O)[C@@H](OC(C)=O)[C@H](OC(C)=O)[C@H]2OC(C)=O)cc1 | 1.44 | 1.2 (inactive) | 1.03 (inactive) | 0.865 (inactive) | 0.727 | 0.271 (inactive) | -0.253 | 0.749 | 1.1 | -0.0271 |
| C=COC[C@@H]1CN2[C@@H](CC[C@@H](C)[C@@H]2c2ccc(Br)cc2)C(=O)O1 | 0.217 | -0.872 (inactive) | -17.1 (active) | -0.61 (inactive) | 0.0749 | -0.756 (inactive) | -0.0769 | -0.0482 | -0.906 | -0.267 |
| CCOC(=O)[C@H](CC(C)C)NC(=O)CCC1CC(OC(=O)NCCc2ccc(F)cc2)CC2(CCCC(COC(=O)NCC(c3ccccc3)c3ccccc3)O2)O1 (stereo not given in full) | 1.41 | -0.297 (inactive) | 0.427 (inactive) | -1.3 (inactive) | 2.59 | -0.198 (inactive) | -0.105 | 0.569 | 0.499 | -0.127 |
| Cc1ccc(S(=O)(=O)N[C@H]2COC(=O)CC=C[C@H](C)[C@@H](NS(=O)(=O)c3ccc(C)cc3)COC(=O)CC=C[C@@H]2C)cc1 | 0.405 | -0.293 (inactive) | 0.518 (inactive) | 0.0667 (inactive) | 0.247 | 0.0401 (inactive) | -0.126 | 0.601 | 0.321 | -0.068 |
| COC(=O)[C@@H]1CC[C@H](C)[C@@H](c2ccc(C)cc2)N1C(=O)c1ccc(C=NOC[C@@H](C)[C@H](OCc2ccccc2)C(C)C)cc1 | 1.55 | -2.56 (inactive) | -6.29 (inactive) | -1.51 (inactive) | 1.3 | 0.862 (inactive) | -0.244 | 0.573 | 1.09 | 0.102 |
| CO[C@@H]1COC(=O)[C@@H](C)NC(=O)CC=C[C@@H](C)[C@H](NS(=O)(=O)c2ccc(C)cc2)COC(=O)[C@H](C)NC(=O)CC=C[C@H]1C | 1.36 | -0.263 (inactive) | -0.988 (inactive) | -0.331 (inactive) | 0.537 | 1.72 (inactive) | -0.319 | 0.879 | 0.225 | -0.0793 |
| CO[C@@H]1COC(=O)[C@H](CCSC)NC(=O)CC=C[C@@H](C)COC(=O)[C@H](C)NC(=O)CC=C[C@H]1C | 1.39 | 0.153 (inactive) | -0.266 (inactive) | 0.291 (inactive) | -0.0068 | 1.01 (inactive) | -0.247 | 0.783 | 0.989 | -0.201 |
| CCOC(=O)[C@H](CC(C)C)NC(=O)CCC1CC(OC(=O)NCc2cccc3ccccc23)CC2(CCCC(COC(=O)NCC3CCCCC3)O2)O1 (stereo not given in full) | 1.47 | -0.402 (inactive) | -0.947 (inactive) | 0.0127 (inactive) | 1.11 | -0.683 (inactive) | -0.0151 | 0.895 | 0.818 | -0.0828 |
| COc1ccc(COC(=O)NN=C2C[C@@H](O)[C@@H](O)[C@@H]3[C@@H]4C(=O)N(c5cccc(Oc6ccccc6)c5)C(=O)[C@@H]4CC[C@@H]23)cc1 | -0.184 | 1.15 (inactive) | 0.897 (inactive) | 0.752 (inactive) | 0.624 | 0.301 (inactive) | 0.162 | -0.516 | -0.732 | -0.0953 |
| CCOC(=O)[C@H](CC(C)C)NC(=O)CCC1CC(OC(=O)NCc2cccc3ccccc23)CC2(CCCC(COC(=O)NCCOC)O2)O1 (stereo not given in full) | 1.5 | -1.43 (inactive) | -0.837 (inactive) | -1.09 (inactive) | 2.7 | -0.157 (inactive) | -0.0633 | 0.607 | 1.08 | 0.0576 |
